# From PubChem BioAssay AID540317 (National Center for Advancing Translational Sciences (NCATS), 2011)
# In all, about 390,000 compounds went through this assay and about 2,200 (0.56%) were called active. Not shown: some 3% with an inconclusive outcome. Calls follow the shape of the dose curve; as a rule, active = well fitted inhibition curve with a large enough effect; inconclusive = small, poorly fitted or top-dose-only effect; inactive = no such curve, though single readings can be large or run the other way. Shown is part of a subset that was picked to be rich in actives.
# Biological target: Chromobox protein homolog 1 (Homo sapiens) (UniProt P83916)
# Experiment: HTS for Inhibitors of HP1-beta Chromodomain Interactions with Methylated Histone Tails; also: nearly all actives have a fitted effect of over 70% in size
# Conditions: AlphaScreen HP1-beta / biotin-H3K9me3 peptide binding; series mostly up to 114 µM; activity change, negative = inhibition: at the top concentration
# In short: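 AlphaScreen: HP1-beta (50 nM) preformed 30 min with biotin-H3(1-18)K9me3 peptide (50 nM) in PBS pH 7.4, 0.01% Tween-20. Compound added for 30 min at RT, then streptavidin donor/nickel chelate acceptor beads (10 ug/mL) for 30 min.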
# Potency is read from the fitted curve at half-maximal effect.
# Chromobox protein homolog 1 (Homo sapiens), sequence (P83916 whole entry, looked up): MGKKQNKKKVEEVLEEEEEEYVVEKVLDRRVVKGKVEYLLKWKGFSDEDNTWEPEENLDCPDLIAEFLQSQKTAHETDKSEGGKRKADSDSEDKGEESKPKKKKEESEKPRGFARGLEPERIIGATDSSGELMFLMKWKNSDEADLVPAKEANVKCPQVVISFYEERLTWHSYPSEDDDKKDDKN
SMILES,"activity change, negative = inhibition",Potency
O=C(CN1CCN(c2ncc(C(F)(F)F)cc2Cl)CC1)Nc1ccc2c(c1)OCO2,11.5% (inactive),
O=C(NC(=S)Nc1ncccn1)c1ccccc1Br,35.2% (inactive),
Cc1ccc2cccc(NC(=O)c3cccc4ccccc34)c2n1,87.3% (inactive),
COc1ccc(Br)cc1/C=N/Nc1ccc(S(=O)(=O)Nc2ccccc2C(=O)O)cc1[N+](=O)[O-],,22.4 µM (active)
CC(=O)Nc1ccc(S(=O)(=O)N2N=NC3C2C2CC4C3(CN(C(=O)OC(C)(C)C)S4(=O)=O)O2)cc1 (stereo unspecified),33.6% (inactive),
Cc1ccccc1C(=O)Nc1ccc(N2CCCCCC2)cc1,,35.5 µM (active)
CC1(C)N=C(SCc2ccccc2Cl)c2ccccc2N1,259% (inactive),
Oc1c(Br)cc(/C=N/NC(=S)NCC2CCCO2)cc1Br (stereo unspecified),19% (inactive),
CCCNC(=O)C1CCN(c2nc3ccc(C)cc3[nH]2)CC1,17.6% [at 57 µM] (inactive),
C=C1CCN(C(CC(C)C)C(=O)NCc2cc(OC)c(OC)c(OC)c2)S(=O)(=O)c2ccccc21 (stereo unspecified),23.6% (inactive),
O=C1CC(c2ccccc2)CC2=C1C(c1ccco1)n1nc(C(F)(F)F)nc1N2 (stereo unspecified),8.1% (inactive),
CCOc1ccc(-n2c(N)c(C(=O)NCC3CCCO3)sc2=S)cc1 (stereo unspecified),,17.8 µM (active)
CCC(=O)N1CCc2cc(S(=O)(=O)NC(C(=O)Nc3ccc(C(C)=O)cc3)C(C)C)ccc21 (stereo unspecified),22.5% (inactive),
Cc1sc2nc(CC(N)=O)[nH]c(=O)c2c1-c1ccccc1,14.8% (inactive),
O=S(=O)(c1ccccc1)c1nc(-c2ccc(Cl)cc2Cl)oc1N1CCCCC1,-21.6% [at 57 µM] (inactive),
CCOc1ccc(NC(=O)CSc2nnc3c(n2)[nH]c2ccc(S(=O)(=O)N4CCOCC4)cc23)cc1,11.7% (inactive),
Cc1cccc(C)c1-n1c(C)cc(/C=C2\C(=O)NN(c3ccccc3)C2=O)c1C,,15.8 µM (active)
O=C(COc1ccccc1)Nc1ccc(N2CCN(C(=O)c3cccs3)CC2)cc1,-10.2% (inactive),
CSc1nc(-c2ccccc2Cl)nc2c1Cc1c(CO)cnc(C)c1O2,14.1% (inactive),
COc1ccc(CCNc2ncnc3c2cnn3-c2ccc(C)cc2)cc1,30.8% (inactive),
C/C=C(\C)C(=O)N1CC2(CC(c3cccc(NC(=O)CCCCC)c3)=NO2)C[C@@H]1C(N)=O (stereo partly specified),13.4% (inactive),

SMILES,"activity change, negative = inhibition",Potency
COc1ccc(S(=O)(=O)NNC(=O)Nc2ccc(C)cc2)c(OC)c1,28.3% (inactive),
O=C(NCC1CC1)C1(C(F)(F)F)C/C(=C\CCO)CCCO1 (stereo unspecified),-2.38% (inactive),
N#Cc1cc2[nH]c(=O)c(=O)[nH]c2cc1[N+](=O)[O-],2.3% (inactive),
OCC(CO)(CO)NCc1ccc(-c2ccccc2)cc1,16.6% (inactive),
CC1CCN(C(=S)c2ccc(-c3ccc(Cl)cc3Cl)o2)CC1,,22.4 µM (active)
CCc1nc2nc(C)cc(Nc3ccc(F)c(Cl)c3)n2n1,26.4% (inactive),
CCc1ccc(NC(=O)C(C)OC(=O)/C=C/c2cccc([N+](=O)[O-])c2)cc1 (stereo unspecified),12.7% (inactive),
COc1cccc(CNC(=O)Cn2c(=O)c3cccn3c3ccc(F)cc32)c1OC,83.2% (inactive),
COc1cc(NC(=O)c2cc3ccc4cccnc4c3[nH]2)cc(OC)c1OC,21.2% (inactive),
Cc1ccc(-c2cn3c(n2)sc2cc(C(=O)NCCCc4ccccc4)ccc23)cc1,30% (inactive),
N#Cc1c(N2CCCCC2)nc(N)c2c(N)nc(SCC(=O)O)cc12,,35.5 µM (active)
O=[N+]([O-])c1ccc(N/N=C2/CCCCC2c2ccccn2)c([N+](=O)[O-])c1 (stereo unspecified),,35.5 µM (active)
Cc1nnc(N2CCCC(C(=O)NCCN(C)C)C2)c2nn(-c3ccccc3)c(C)c12 (stereo unspecified),40.3% (inactive),
Cc1cc(C)cc(NC(=O)c2cnc3sc(N4CCCC4)nn3c2=O)c1,38.7% (inactive),
COc1ccc(C(=O)Nc2c(Cl)cc(Cl)cc2C(=O)N2CCC(C)CC2)cc1,6.49% (inactive),
CCOc1ccccc1NC(=O)Cn1c2ncccc2c(=O)n1-c1ccc(C)c(C)c1,15.2% (inactive),
CN(C)c1ccc(S(=O)(=O)NCC(=O)NCC2CCCCC2)cc1[N+](=O)[O-],-11.4% (inactive),
COc1ccc(C(=O)Nc2ccc(-n3nncc3-c3ccccc3)cc2)cc1OC,-12.4% (inactive),
CCc1c(C)sc(NC(=O)C2c3ccccc3Oc3ccccc32)c1C(=O)OC(C)C,22.5% (inactive),
Cc1ccc(-c2nc3ccccn3c2Nc2ccc(F)cc2)o1,17.1% (inactive),
COc1ccc(-c2cccc(NS(=O)(=O)c3cc(C)c(OC)c(C)c3C)c2)nn1,21.1% [at 57 µM] (inactive),

SMILES,"activity change, negative = inhibition",Potency
CCOc1ccccc1NC(=O)CSc1ncc(S(=O)(=O)c2ccc(C(C)(C)C)cc2)c(=O)[nH]1,15.9% (inactive),
CC(C)c1ccc(NS(=O)(=O)c2ccc3[nH]cc(C(=O)NC4CCCC4)c(=O)c3c2)cc1,3.66% (inactive),
CC(=O)N(C1=C(Cl)C(=O)c2ccccc2C1=O)c1ccc(C(=O)O)cc1,,7.94 µM (active)
CC(C)OP(=O)(OC(C)C)C(Nc1ccccc1)c1cccc([N+](=O)[O-])c1 (stereo unspecified),15% (inactive),
CN=c1scc(-c2cc(OC)ccc2OC)n1/N=C/c1c(C)[nH]c2ccccc12,,31.6 µM (active)
COc1ccc(OC)c(-n2nnc(-c3nc(-c4cc(OC)c(OC)c(OC)c4)no3)c2C)c1,9.72% (inactive),
CN(C)C(=O)CSc1n[nH]c(-c2ccco2)n1,2.01% (inactive),
COc1ccc(S(=O)(=O)/N=C2\C=C(NS(=O)(=O)c3ccccc3)C(=O)c3ccccc32)cc1,,28.2 µM (active)
O=c1cc(-c2ccccc2)n2c(SCc3ccccc3)nnc2[nH]1,41.7% (inactive),
COc1ccc(N2CCN(c3cc(C)nc4nncn34)CC2)cc1,19.4% (inactive),
Cc1ccc(-c2ccc(CCC(=O)O)n2-c2ccc(C(N)=O)cc2)cc1,6.36% (inactive),
C=CCCN(C(Cc1ccccc1)C(=O)OC)S(=O)(=O)c1cc(Br)ccc1Br (stereo unspecified),59.4% (inactive),
COC(=O)c1ccc(OC)c(Cn2c(=O)n(Cc3ccccc3)c(=O)c3c2c2cc(OC)ccc2n3C)c1,10.2% (inactive),
Oc1ccc2ccccc2c1N=Nc1nccs1,,6.31 µM (active)
Cc1ccc(-c2onc(C)c2C)cc1S(=O)(=O)Nc1ccccn1,52.2% (inactive),
Cc1ccc(F)cc1S(=O)(=O)N1CCC(c2nc3ccccc3s2)CC1,67.3% (inactive),
CCOC(=O)C1=C(c2ccc(OC)cc2)C(=O)c2ccccc2C1=O,,31.6 µM (active)
Cc1ccc(C)c(Cn2c(CCCNC(=O)C3CCCCC3)nc3ccccc32)c1,31.9% (inactive),
COC(=O)C1=C(C)N(c2ccc(C)cc2)/C(=C/c2ccc(O)cc2)C1=O,24.6% (inactive),
